A short description of assay [1]: qHTS for Inhibitors of Plasmodium falciparum (DD2) proliferation (AID 504314).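 Note: parasite DNA measured by SYBR Green fluorescence after red cell lysis.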 The method, boiled down:
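Fluorescence read-out (ex 485/em 535 nm) of SYBR Green-stained parasite DNA quantifies intraerythrocytic growth. Cultures at 0.3% parasitemia and 2.5% hematocrit were treated for 72 h; data normalized to DMSO and 0.29 uM artemisinin wells.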

A short description of assay [2]: qHTS for Inhibitors of Plasmodium falciparum (GB4) proliferation (AID 504315). Note: nearly all actives have a fitted effect of over 50% in size. Put shortly:
(§1)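 Erythrocytes infected with P. falciparum line (0.3% parasitemia, 2.5% hematocrit final) incubated with compounds 72 h at 37 °C, 5% CO2; SYBR Green lysis buffer added, fluorescence read next day. Normalized to 0.29 uM artemisinin and DMSO.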

The nature of assay [3]: qHTS for Inhibitors of Plasmodium falciparum (7G8) proliferation (AID 504316). Note: nearly all actives have a fitted effect of over 65% in size. Note: potency is the fitted concentration of half-maximal effect. Put shortly:
as §1

Assay [4] can be described thus: qHTS for Inhibitors of Plasmodium falciparum (HB3) proliferation (AID 504318). Note: nearly all actives have a fitted effect of over 60% in size. Put shortly: as §1
In general terms: Quantitative high-throughput screening tests each substance at several concentrations.

Assay [5] can be described thus: qHTS for Inhibitors of Plasmodium falciparum (CP250) proliferation (AID 504320). The method, boiled down: as §1
For assay [6], the target named is Atrial natriuretic peptide receptor 1 (Homo sapiens) (UniProt P16066). Put plainly: Natriuretic polypeptide receptor (hNpr1) antagonism - Pilot CMLD screen (AID 1347052; calls by dose curve;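 note: HEK293 cells with hNpr1 stimulated by hNppA peptide at 0.1 nM; cGMP level read as GloSensor luciferase luminescence after agonist stimulation; series mostly up to about 9.2 µM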).

Results filed as inconclusive are left out. The source made the active and inactive calls. Unless noted, calls come from the whole dose curve; as a rule, active = well fitted curve in the direction sought with a large enough effect; inconclusive = small, poorly fitted or top-dose-only effect, or another doubt; inactive = no such curve, though single readings can be large; an effect the other way counts as inactive or inconclusive.

Chain of Atrial natriuretic peptide receptor 1 (Homo sapiens) (P16066 whole entry, looked up): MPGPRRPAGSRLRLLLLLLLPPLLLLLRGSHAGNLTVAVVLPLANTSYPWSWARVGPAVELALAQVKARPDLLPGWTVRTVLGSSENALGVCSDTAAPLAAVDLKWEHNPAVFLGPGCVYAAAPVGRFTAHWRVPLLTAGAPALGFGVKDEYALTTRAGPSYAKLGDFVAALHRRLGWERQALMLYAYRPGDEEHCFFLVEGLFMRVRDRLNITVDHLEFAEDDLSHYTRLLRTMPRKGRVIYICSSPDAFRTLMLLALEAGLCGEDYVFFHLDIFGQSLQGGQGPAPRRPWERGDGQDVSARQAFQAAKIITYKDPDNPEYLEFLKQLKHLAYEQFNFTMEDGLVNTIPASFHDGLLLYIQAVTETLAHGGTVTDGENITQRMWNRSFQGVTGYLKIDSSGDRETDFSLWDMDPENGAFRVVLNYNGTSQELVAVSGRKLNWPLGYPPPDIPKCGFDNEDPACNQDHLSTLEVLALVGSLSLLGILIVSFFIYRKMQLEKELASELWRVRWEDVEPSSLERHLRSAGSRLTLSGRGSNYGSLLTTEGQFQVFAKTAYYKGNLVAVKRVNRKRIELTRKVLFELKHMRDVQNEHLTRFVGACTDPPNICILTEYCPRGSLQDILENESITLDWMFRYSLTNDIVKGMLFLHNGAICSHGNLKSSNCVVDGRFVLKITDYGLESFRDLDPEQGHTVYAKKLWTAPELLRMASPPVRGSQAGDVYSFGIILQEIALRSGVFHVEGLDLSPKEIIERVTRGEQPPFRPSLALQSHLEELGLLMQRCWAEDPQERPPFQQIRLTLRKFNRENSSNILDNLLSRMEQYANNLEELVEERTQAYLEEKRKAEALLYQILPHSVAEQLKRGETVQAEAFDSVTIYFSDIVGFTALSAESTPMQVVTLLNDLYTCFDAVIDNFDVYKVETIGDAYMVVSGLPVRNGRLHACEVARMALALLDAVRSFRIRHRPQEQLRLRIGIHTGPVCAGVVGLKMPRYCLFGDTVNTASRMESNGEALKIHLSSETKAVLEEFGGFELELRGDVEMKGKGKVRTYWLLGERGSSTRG

On to `O=C1[C@H]2[C@@H]3[C@@H](O)[C@H](O)CC(=NOCc4ccccc4)[C@@H]3CC[C@H]2C(=O)N1c1ccc(F)cc1F`, for which the Potency result in assay [1], in assay [2], in assay [3], in assay [4], in assay [5] and in assay [6] was “inactive” each time.

As to `COCCN1C=C2C(=O)C(C)(OC(=O)C3CCCC3)C(=O)C=C2C=C1c1ccsc1` (stereo not given), the Potency entry in assay [1], in assay [2], in assay [3], in assay [4], in assay [5] and in assay [6] was “inactive” each time.

As to `C[C@H]1[C@H](O)[C@@H](N=[N+]=[N-])CCO[C@H]1c1ccccc1`, the Potency entry in assay [1], in assay [2], in assay [3], in assay [4], in assay [5] and in assay [6] was “inactive” throughout.

Consider `CCN1C(=O)[C@@H]2[C@H]3[C@H](O)[C@H](O)CC(=NO[C@@H](C)c4cn([C@H](CO)Cc5ccccc5)nn4)[C@@H]3CC[C@H]2C1=O`, for which the Potency entry in assay [1], in assay [2], in assay [3], in assay [4], in assay [5] and in assay [6] was “inactive” throughout.

For `COCCN1C(=O)N[C@@H](c2cccc(C(F)(F)F)c2)[C@H](C(C)=O)[C@H]1C`, the Potency result in assay [1], in assay [2], in assay [3], in assay [4], in assay [5] and in assay [6] was “inactive” throughout.

As for `COC(=O)C1(C(=O)OC)Cc2conc2[C@@H]1c1ccccc1`, the Potency result in assay [1], in assay [2], in assay [3], in assay [4], in assay [5] and in assay [6] was “inactive” in each case.

For `C=CCOC(=O)NC(c1ccc(F)c(F)c1)C(C(=O)COC)C(=O)OC` (stereo not given), the Potency entry in assay [1], in assay [2], in assay [3], in assay [4], in assay [5] and in assay [6] was “inactive” throughout.

Take `O=C(C=Cc1ccc2c(c1)OCO2)c1ccc(F)cc1`: the Potency entry in assay [1], in assay [2], in assay [3], in assay [4], in assay [5] and in assay [6] was “inactive” in each case.

`C#C[C@@H]1C=C[C@H](Oc2ccc(OC)cc2)[C@H](CO)O1`: the Potency result in assay [1], in assay [2], in assay [3], in assay [4], in assay [5] and in assay [6] was “inactive” each time.

As for `CCOC(=O)CN1C(=O)NC(CCc2ccccc2)C(C(=O)OC)=C1C` (stereo not given), the Potency entry in assay [1], in assay [2], in assay [3], in assay [4], in assay [5] and in assay [6] was “inactive” throughout.

As to `COC(=O)C1=C(C(=O)OC)[C@@H]2Nc3ccccc3[C@@]23C[C@@H](C(=O)OC)N(C(=O)NCCBr)C3=N1`, the Potency entry in assay [1], in assay [2], in assay [4], in assay [5] and in assay [6] was “inactive” each time. In addition, the Potency in assay [3] is 1.9 µM (active).

Take `C=CCOC(=O)N[C@H](c1ccco1)C(C(C)=O)C(C)=O`: the Potency result in assay [1], in assay [2], in assay [3], in assay [4], in assay [5] and in assay [6] was “inactive” throughout.

Take `COC(=O)CC=C[C@@H](C)[C@@H](C=NO[C@@H](C)c1cn([C@H](CO)Cc2ccccc2)nn1)NS(=O)(=O)c1ccc(C)cc1`: the Potency entry in assay [1], in assay [2], in assay [3], in assay [4], in assay [5] and in assay [6] was “inactive” in each case.

In the case of `O=C(NN=C1C[C@@H](O)[C@H](O)[C@H]2[C@@H]3C(=O)N(C[C@@H]4CCCO4)C(=O)[C@@H]3CC[C@H]12)OCc1ccccc1`, the Potency result in assay [1], in assay [2], in assay [3], in assay [4], in assay [5] and in assay [6] was “inactive” throughout.

With `C=CC[C@@](C(C)=O)(C(=O)OC)[C@@H](NC(=O)OC)c1ccccc1`, the Potency result in assay [1], in assay [2], in assay [3], in assay [4], in assay [5] and in assay [6] was “inactive” in each case.

Take `CCCCCCCc1cc2ccccc2c(=O)o1`: the Potency entry in assay [1], in assay [2], in assay [3], in assay [4], in assay [5] and in assay [6] was “inactive” throughout.

As for `CC(=O)OC[C@H]1O[C@H](c2ccc(C(C)=O)cc2)C=C[C@H]1OC(C)=O`, the Potency result in assay [1], in assay [2], in assay [3], in assay [4], in assay [5] and in assay [6] was “inactive” in each case.

As for `COC1=C[C@H](C(=O)NCc2ccc(Cl)cc2)C(C)C(c2ccccc2)CC1=O` (stereo not given in full), the Potency result in assay [1], in assay [2], in assay [3], in assay [4], in assay [5] and in assay [6] was “inactive” each time.

Consider `C[C@@H]1C=CCCO[C@]12C(=O)N(CC1CC1)c1ccccc12`, for which the Potency result in assay [1], in assay [2], in assay [3], in assay [4], in assay [5] and in assay [6] was “inactive” each time.

As for `O=c1n(-c2ccccc2)c(=O)n2n1CC[C@@H]1C(=NOC[C@@H](O)COCc3ccco3)[C@H]3O[C@H]3[C@@H](O)[C@H]12`, the Potency result in assay [1], in assay [2], in assay [3], in assay [4], in assay [5] and in assay [6] was “inactive” in each case.

With `COc1ccc2c(c1)O[C@H](c1ccc3c(c1)OCO3)[C@@H](OC(=O)N[C@H]1CCCc3ccccc31)C2=O`, the Potency entry in assay [1], in assay [2], in assay [3], in assay [4], in assay [5] and in assay [6] was “inactive” each time.

As for `CCN1C(=O)[C@@H]2[C@H]3[C@H](O)[C@H](O)CC(=NO[C@H](C)c4cn([C@@H]5COC[C@@H]5O)nn4)[C@@H]3CC[C@H]2C1=O`, the Potency entry in assay [1], in assay [2], in assay [3], in assay [4], in assay [5] and in assay [6] was “inactive” throughout.

As to `CC(=O)OC[C@H]1O[C@@H](ON=C[C@@H](C)[C@H](OCc2ccccc2)C(C)C)[C@@H](OC(C)=O)[C@@H](OC(C)=O)[C@@H]1OC(C)=O`, the Potency entry in assay [1], in assay [2], in assay [3], in assay [4], in assay [5] and in assay [6] was “inactive” each time.

In the case of `C[C@H]1Cc2c(-c3ccccc3)nc3c(c2CO1)CN(C(=O)Cc1cccs1)CC3`, the Potency entry in assay [1], in assay [2], in assay [3], in assay [4], in assay [5] and in assay [6] was “inactive” throughout.

Consider `COc1ccc(OC)c(-c2ccccc2C=NNS(=O)(=O)c2ccc(C)cc2)c1`, for which the Potency result in assay [1], in assay [2], in assay [3], in assay [4], in assay [5] and in assay [6] was “inactive” each time.

The record behind these values is PubChem BioAssay (NCATS).
